Compounds with a hit are over-represented: about 1.2% of the library has one in this group of screens.
Avidin bead fluor: avidin bead compound fluorescence profile. Avidin beads, compound fluorescence 488/530 nm, flow cytometry; active compounds read high. fluorescence (KMESF) at 10 µM. hit rate 0.38% among 220,000. AID 1775; in the data active means fluorescence above about 47
GSH bead fluor: compound fluoresces at 488/530 nm on GSH beads; fluorescence (KMESF) at 10 µM; hit rate 0.25% among 190,000; AID 1776; GSH beads flow cytometry, compound fluorescence 488/530 nm; active compounds read high; in the data active means fluorescence above about 89;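 further: glutathione beads carrying GST-tagged Bcl family fusion proteins plus one bare bead set; values are compound well signal with DMSO vehicle wells as background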
RGS8-Gao: human RGS8-Galphao interaction regulation; hit rate 0.34% among 220,000; P09471; AID 1423; multiplexed bead flow cytometry, RGS8-Galphao binding; actives lie on both sides; response (percent of control binding), % at 10 µM; in the data active means response below about 60% or above about 140%; inactive means in between;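 further: Galphao activated as the GDP aluminium fluoride complex binding bead-coupled RGS8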
Target sequence (P09471 whole entry, looked up): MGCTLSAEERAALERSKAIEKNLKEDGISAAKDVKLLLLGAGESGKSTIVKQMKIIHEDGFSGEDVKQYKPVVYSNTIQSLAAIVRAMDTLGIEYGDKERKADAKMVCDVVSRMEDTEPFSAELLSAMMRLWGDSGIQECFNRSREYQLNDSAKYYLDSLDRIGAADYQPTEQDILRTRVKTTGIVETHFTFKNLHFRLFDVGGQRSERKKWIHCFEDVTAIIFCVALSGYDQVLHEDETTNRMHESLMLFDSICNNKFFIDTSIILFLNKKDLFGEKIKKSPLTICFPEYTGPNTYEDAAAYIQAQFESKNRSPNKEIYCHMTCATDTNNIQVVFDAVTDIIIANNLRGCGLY
RGS16-Gao HTS: regulators of human RGS16-Galphao interaction | O15492+P09471 | bead-based flow cytometry RGS16-Galphao binding, fluorescence; actives lie on both sides | binding response (% of control), % at 10 µM | hit rate 0.38% among 220,000 | AID 1441;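 further: Galphao activated by GDP with aluminum fluoride before binding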
Target sequence (O15492 whole entry, looked up): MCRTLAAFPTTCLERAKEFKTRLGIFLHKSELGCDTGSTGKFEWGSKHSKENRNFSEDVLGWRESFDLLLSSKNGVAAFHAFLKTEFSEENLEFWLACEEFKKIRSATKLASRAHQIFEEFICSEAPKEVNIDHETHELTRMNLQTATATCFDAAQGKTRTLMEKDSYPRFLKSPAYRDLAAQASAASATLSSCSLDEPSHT
Target sequence (P09471 whole entry, looked up): as the sequence (P09471 whole entry, looked up) above
RGS7-Gao reg: human RGS7-Galphao interaction regulation; P09471; Multiplexed bead flow cytometry, RGS7-Galphao binding; actives lie on both sides; binding response (% of control), % at 10 µM; AID 1439; hit rate 0.35% among 220,000; in the data active means binding response below about 49% or above about 150%; inconclusive means no clear call, values can overlap the other calls; inactive means in between;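 further: fluorescent Galphao held in activated GDP-AlF4 state binding bead-coupled RGS7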
RGS4-Gao reg: human RGS4-Galphao interaction regulation; Multiplexed bead flow cytometry, RGS4-Galphao binding; actives lie on both sides; binding response (% of control), % at 10 µM; hit rate 0.33% among 220,000; in the data active means binding response below about 49% or above about 150%; inactive means in between;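 further: fluorescent Galphao activated with aluminum fluoride binding bead-coupled RGS4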
RGS-Gao: regulators of human RGS4-Galphao interaction. multiplexed bead flow cytometry, RGS–Galpha-o binding. hit rate 99% among 1,600. AID 1504. RGS4–Galpha-o binding response, % at 10 µM. shares compounds with RGS16-Gao HTS;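 further: fluorescently labeled Galpha-o bound to GDP with aluminium fluoride binding biotinylated RGS beads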
Biotin-avidin: biotin-avidin bead binding disruption counter-screen; 1,700 tested, under 10 active; AID 1783; shares compounds with RGS16-Gao HTS; inhibition, % at 10 µM; streptavidin beads, fluorescein-biotin binding, flow cytometry;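 active means inhibition above 50%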;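 further: median green fluorescence of gated singlet beads compared with DMSO control wells; 0% = DMSO wells and 100% = complete loss of bead fluorescence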
RGS8-Gao single: confirmation of regulators of human RGS8-Galphao interaction; shares compounds with RGS16-Gao HTS; bead-based flow cytometry RGS8-Galphao binding, fluorescence; actives lie on both sides; binding response (% of control), % at 10 µM; hit rate 3% among 1,700; AID 1836; in the data active means binding response below about 72% or above about 130%; inactive means in between;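 further: Galphao activated as GDP AlF4 complex before binding bead RGS8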
RGS7-Gao confirm: confirmation of regulators of human RGS7-Galphao interaction; shares compounds with RGS16-Gao HTS; bead-based flow cytometry RGS7-Galphao binding; actives lie on both sides; response (percent of control binding), % at 10 µM; hit rate 7.8% among 1,700; in the data active means response below about 75% or above about 130%; inactive means in between;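 further: fluorescent Galphao activated with GDP and aluminum fluoride binding bead-coupled RGS7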
RGS16-Gao single: confirmation of regulators of human RGS16-Galphao interaction; response (% of control binding), % at 10 µM; hit rate 4% among 1,700; AID 1838; shares compounds with RGS16-Gao HTS; bead-based flow cytometry, RGS16-Galphao binding; actives lie on both sides; in the data active means response below about 74% or above about 130%; inactive means in between;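 further: Galphao activated as the GDP aluminium fluoride complex binding bead-coupled RGS16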
RGS4-Gao single: confirmation of regulators of human RGS4-Galphao interaction; shares compounds with RGS16-Gao HTS; RGS4-Galphao binding, multiplexed bead flow cytometry; actives lie on both sides; binding response (% of control), % at 10 µM; hit rate 4% among 1,700; in the data active means binding response below about 74% or above about 130%; inactive means in between
RGS19-Gao single: confirmation of regulators of human RGS19-Galphao interaction | AID 1841 | hit rate 5% among 1,700 | bead-based flow cytometry RGS19-Galphao binding; actives lie on both sides | response (percent of control binding), % at 10 µM | shares compounds with RGS16-Gao HTS; in the data active means response below about 50% or above about 160%; inactive means in between;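 further: 100% = no compound control and 0% = blank background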
The depositor's hits bear a star; [ ] = another dose, or the depositor's remark. Unless noted, how the calls were made is not given here.

Results for Cc1nnc(Cl)c2nn(-c3ccccc3F)c(C)c12 ?
Avidin bead fluor: 4; GSH bead fluor: 8; RGS8-Gao: 101.2; RGS16-Gao HTS: 105.3; RGS7-Gao reg: 103.1; RGS4-Gao reg: 102.5

How did O=C(CSc1nccc(=O)[nH]1)c1cc2ccccc2o1 do in these assays?
Avidin bead fluor: 7; RGS8-Gao: 96.7; RGS16-Gao HTS: 93.6; RGS7-Gao reg: inconclusive; RGS4-Gao reg: 97.2

How did O=C(CN1CCN(Cc2ccc(Cl)cc2)C1=O)NCCCN1CCOCC1 do in these assays?
Avidin bead fluor: -1; GSH bead fluor: 19; RGS8-Gao: 14.4*; RGS16-Gao HTS: 13.2*; RGS7-Gao reg: 8.9*; RGS4-Gao reg: 18.2*; Biotin-avidin: 1.6; RGS8-Gao single: 99.8; RGS7-Gao confirm: 99.5; RGS16-Gao single: 101.5; RGS4-Gao single: 101.7; RGS19-Gao single: 99.7

How did Cc1cc(C)cc(NC(=O)c2snc3c(=O)[nH]cnc23)c1 do in these assays?
Avidin bead fluor: 10; GSH bead fluor: 27; RGS8-Gao: 98.4; RGS16-Gao HTS: 72.7; RGS7-Gao reg: 83.0; RGS4-Gao reg: 74.2

What do the screens show for `Cc1cc(C(=O)Oc2cccnc2)ccc1[N+](=O)[O-]`?
Avidin bead fluor: 1; GSH bead fluor: 8; RGS8-Gao: 75.9; RGS16-Gao HTS: 24.8*; RGS7-Gao reg: 104.5; RGS4-Gao reg: 90.8; RGS-Gao: 90.8*; Biotin-avidin: -0.6; RGS8-Gao single: 103.5; RGS7-Gao confirm: 107.2; RGS16-Gao single: 103.7; RGS4-Gao single: 102.5; RGS19-Gao single: 100.2

How did COc1cc(OC)c(-c2nc3c[n+](CC(=O)c4ccccc4)ccc3n2C)cc1OC do in these assays?
Avidin bead fluor: 8; GSH bead fluor: 36; RGS8-Gao: 97.8; RGS16-Gao HTS: 86.8; RGS7-Gao reg: 101.0; RGS4-Gao reg: 102.2

What do the screens show for `CC1Cc2cc(/C(O)=C3/C(=O)C(=O)N(CC4CCCO4)C3c3ccco3)ccc2O1` (stereo unspecified)?
Avidin bead fluor: 110*; GSH bead fluor: 24; RGS8-Gao: 100.7; RGS16-Gao HTS: 107.2; RGS7-Gao reg: 186.4*[activator]; RGS4-Gao reg: 115.4; RGS-Gao: 115.4*; Biotin-avidin: -0.9; RGS8-Gao single: 102.5; RGS7-Gao confirm: 90.6; RGS16-Gao single: 102.1; RGS4-Gao single: 98.2; RGS19-Gao single: 113.9

Results for Cc1ccc(CN2CCSc3ccc(C(=O)NCc4cccnc4)cc32)cc1 ?
Avidin bead fluor: 8; GSH bead fluor: 13; RGS8-Gao: 97.8; RGS16-Gao HTS: 93.3; RGS7-Gao reg: inconclusive; RGS4-Gao reg: 96.4

What do the screens show for `Cc1ccc(C(CCN(Cc2ccccc2)C(=O)c2ccco2)c2ccco2)cc1` (stereo unspecified)?
Avidin bead fluor: 11; GSH bead fluor: 6; RGS8-Gao: 101.4; RGS16-Gao HTS: 103.5; RGS7-Gao reg: 95.8; RGS4-Gao reg: 96.3

What do the screens show for `OCCN(Cc1ccccc1)Cc1cccc(C(F)(F)F)c1`?
GSH bead fluor: 46; Biotin-avidin: 1.0; RGS8-Gao single: 97.7; RGS7-Gao confirm: 90.0; RGS16-Gao single: 95.8; RGS4-Gao single: 94.2; RGS19-Gao single: 70.5

What do the screens show for `O=C1COc2ccc(C(=O)COC(=O)CNC(=O)c3ccco3)cc2N1`?
Avidin bead fluor: 24; GSH bead fluor: 12; RGS8-Gao: 105.8; RGS16-Gao HTS: 106.6; RGS7-Gao reg: 101.2; RGS4-Gao reg: 104.5

Results for COC(=O)c1cccc(NC(=O)c2nn(C(C)C)c(=O)c3ccccc23)c1 ?
Avidin bead fluor: 8; GSH bead fluor: 11; RGS8-Gao: 98.8; RGS16-Gao HTS: 99.3; RGS7-Gao reg: 98.7; RGS4-Gao reg: 103.7

How did C=CCn1c(CNC(=O)c2ccccc2F)nnc1SCc1nc2ccccc2c(=O)[nH]1 do in these assays?
GSH bead fluor: 10; Biotin-avidin: -0.8; RGS8-Gao single: 98.0; RGS7-Gao confirm: 96.4; RGS16-Gao single: 97.2; RGS4-Gao single: 97.1; RGS19-Gao single: 89.5

What do the screens show for `Cc1ccc(CSCCC(=O)NCCc2ccc(Cl)cc2)cc1`?
Avidin bead fluor: 121*; GSH bead fluor: 17; RGS8-Gao: 112.0; RGS16-Gao HTS: 212.1; RGS7-Gao reg: 211.7*[activator]; RGS4-Gao reg: 188.2*[activator]; Biotin-avidin: 1.7; RGS8-Gao single: 95.0; RGS7-Gao confirm: 94.9; RGS16-Gao single: 95.1; RGS4-Gao single: 96.7; RGS19-Gao single: 86.6

How did Cc1ccc(OCCn2cnc3ccccc3c2=O)c([N+](=O)[O-])c1 do in these assays?
Avidin bead fluor: 5; GSH bead fluor: 14; RGS8-Gao: 103.7; RGS16-Gao HTS: 105.1; RGS7-Gao reg: 99.0; RGS4-Gao reg: 99.6

How did COc1ccc(OCC(=O)Nc2ccccc2OC(F)F)cc1 do in these assays?
Avidin bead fluor: 8; GSH bead fluor: 56; RGS8-Gao: 102.6; RGS16-Gao HTS: 99.2; RGS7-Gao reg: 102.3; RGS4-Gao reg: 102.3

What do the screens show for `O=C(CN1C(=O)CC(c2ccccc2)=Nc2ccccc21)NCc1ccco1`?
Avidin bead fluor: -2; GSH bead fluor: 29; RGS8-Gao: 4.7*; RGS16-Gao HTS: -0.5*; RGS7-Gao reg: 1.6*; RGS4-Gao reg: 3.2*; Biotin-avidin: -1.5; RGS8-Gao single: 101.8; RGS7-Gao confirm: 102.4; RGS16-Gao single: 102.4; RGS4-Gao single: 101.8; RGS19-Gao single: 94.0

Screens: PubChem, NMMLSC
